# Results published in PMC7862700, “An all-to-all approach to the identification of sequence-specific readers for epigenetic DNA modifications on cytosine”.
# Key:
# Assay in all cases: DAPPL (digital affinity profiling via proximity ligation, sequencing); 10 mM Tris-HCl pH 7.5, 50 mM NaCl, 1 mM DTT, 4% glycerol, room temperature, 30 min; GST-TFs on glutathione beads, 16-mer random dsDNA library, 0.1% formaldehyde crosslink after washing; high values mean tight binding
# FLI1 = target: T1, FLI1 (Homo sapiens, UniProt Q01543 1-452); details: protein: recombinant; tags: N-terminal GST; dsDNA, one strand shown
# T1 sequence: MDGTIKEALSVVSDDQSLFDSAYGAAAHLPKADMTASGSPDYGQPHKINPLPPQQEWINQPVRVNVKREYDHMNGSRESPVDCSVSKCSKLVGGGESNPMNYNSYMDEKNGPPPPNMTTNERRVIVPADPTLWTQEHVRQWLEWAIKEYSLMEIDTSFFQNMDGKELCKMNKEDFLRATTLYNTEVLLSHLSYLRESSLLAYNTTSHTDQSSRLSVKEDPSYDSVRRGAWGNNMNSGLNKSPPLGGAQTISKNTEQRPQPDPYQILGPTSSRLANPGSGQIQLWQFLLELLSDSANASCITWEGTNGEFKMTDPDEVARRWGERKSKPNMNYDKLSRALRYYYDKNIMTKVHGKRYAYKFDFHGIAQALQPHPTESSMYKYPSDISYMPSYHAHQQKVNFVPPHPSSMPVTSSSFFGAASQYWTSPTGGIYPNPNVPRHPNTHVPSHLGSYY
# How it was run: (§1)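 Binding signal is defined as a hexamer's read frequency for one factor over its frequency for the tag-only sample. To obtain reads, GST-fused human transcription factors were expressed in yeast, captured on glutathione beads, barcoded with DNA and pooled with that sample. Pools met 200 nmole of a 16-mer random double-stranded DNA library in Tris/NaCl/DTT/glycerol buffer for 30 min at room temperature before washing, 0.1% formaldehyde crosslinking, proximity ligation (BsaI/T4 ligase, 1 h, 37 °C), PCR and Illumina NextSeq500 sequencing.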
# ELK1 = target: T2, ELK1 (Homo sapiens, UniProt P19419 1-428); details: protein: recombinant; tags: N-terminal GST; dsDNA, one strand shown
# T2 sequence: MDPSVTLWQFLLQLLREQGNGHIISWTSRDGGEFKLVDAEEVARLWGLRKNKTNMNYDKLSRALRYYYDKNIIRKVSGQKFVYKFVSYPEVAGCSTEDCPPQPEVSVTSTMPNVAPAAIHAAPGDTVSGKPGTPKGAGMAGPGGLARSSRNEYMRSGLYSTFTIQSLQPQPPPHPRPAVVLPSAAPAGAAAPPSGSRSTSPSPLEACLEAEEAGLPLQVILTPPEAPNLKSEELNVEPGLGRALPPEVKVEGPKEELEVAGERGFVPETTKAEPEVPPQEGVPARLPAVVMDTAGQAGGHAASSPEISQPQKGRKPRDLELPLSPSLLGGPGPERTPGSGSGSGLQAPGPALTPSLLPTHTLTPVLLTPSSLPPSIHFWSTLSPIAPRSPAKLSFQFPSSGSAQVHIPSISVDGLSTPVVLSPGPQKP
# How it was run: as §1
# GABPA = target: T3, GABPA (Homo sapiens, UniProt Q06546 1-454); details: protein: recombinant; tags: N-terminal GST; dsDNA, one strand shown
# T3 sequence: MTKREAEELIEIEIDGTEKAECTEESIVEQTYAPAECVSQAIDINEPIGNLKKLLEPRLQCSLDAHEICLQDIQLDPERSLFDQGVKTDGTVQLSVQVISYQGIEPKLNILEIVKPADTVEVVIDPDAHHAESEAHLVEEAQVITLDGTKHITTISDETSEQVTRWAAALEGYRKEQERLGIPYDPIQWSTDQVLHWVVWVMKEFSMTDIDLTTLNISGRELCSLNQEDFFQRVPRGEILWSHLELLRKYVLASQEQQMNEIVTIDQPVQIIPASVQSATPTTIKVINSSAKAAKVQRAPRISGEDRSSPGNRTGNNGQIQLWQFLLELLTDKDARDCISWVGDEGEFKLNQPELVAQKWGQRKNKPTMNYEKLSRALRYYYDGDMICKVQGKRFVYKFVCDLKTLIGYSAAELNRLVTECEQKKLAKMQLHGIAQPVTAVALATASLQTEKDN
# How it was run: as §1
# ERG = target: T4, ERG (Homo sapiens, UniProt P11308 1-479); details: protein: recombinant; tags: N-terminal GST; dsDNA, one strand shown
# T4 sequence: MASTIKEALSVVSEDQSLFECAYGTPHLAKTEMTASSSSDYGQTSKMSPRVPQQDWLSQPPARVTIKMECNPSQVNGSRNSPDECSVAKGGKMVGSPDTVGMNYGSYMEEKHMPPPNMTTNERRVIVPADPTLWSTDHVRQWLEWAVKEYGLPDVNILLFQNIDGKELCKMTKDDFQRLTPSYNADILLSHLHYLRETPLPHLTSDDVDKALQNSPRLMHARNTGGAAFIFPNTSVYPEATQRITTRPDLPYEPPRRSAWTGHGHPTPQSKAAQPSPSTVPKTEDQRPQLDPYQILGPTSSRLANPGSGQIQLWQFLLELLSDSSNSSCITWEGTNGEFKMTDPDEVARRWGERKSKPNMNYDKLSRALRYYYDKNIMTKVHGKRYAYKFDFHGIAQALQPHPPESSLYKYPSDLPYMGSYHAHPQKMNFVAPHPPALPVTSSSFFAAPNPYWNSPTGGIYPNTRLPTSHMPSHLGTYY
# How it was run: as §1
# ELF1 = ELF1 (Homo sapiens, UniProt P32519 1-619); details: protein: recombinant; tags: N-terminal GST; dsDNA, one strand shown
# Chain of ELF1 (P32519 whole entry): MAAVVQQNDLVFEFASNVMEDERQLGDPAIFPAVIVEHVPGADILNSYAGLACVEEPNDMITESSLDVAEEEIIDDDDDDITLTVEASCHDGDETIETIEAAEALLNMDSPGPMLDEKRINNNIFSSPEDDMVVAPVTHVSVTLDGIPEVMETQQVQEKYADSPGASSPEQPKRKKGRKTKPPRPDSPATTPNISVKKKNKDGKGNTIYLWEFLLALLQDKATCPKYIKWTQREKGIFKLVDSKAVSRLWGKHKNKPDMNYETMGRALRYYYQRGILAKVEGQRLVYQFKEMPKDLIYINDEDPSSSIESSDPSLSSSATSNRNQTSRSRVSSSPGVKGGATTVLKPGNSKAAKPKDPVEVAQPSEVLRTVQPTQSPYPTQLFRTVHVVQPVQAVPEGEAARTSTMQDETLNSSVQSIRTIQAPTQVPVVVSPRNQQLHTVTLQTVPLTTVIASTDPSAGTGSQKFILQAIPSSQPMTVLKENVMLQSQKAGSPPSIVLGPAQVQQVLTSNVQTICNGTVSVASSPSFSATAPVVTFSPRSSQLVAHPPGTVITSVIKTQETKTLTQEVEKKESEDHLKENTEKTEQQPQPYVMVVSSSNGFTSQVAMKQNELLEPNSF
# How it was run: as §1
# EHF = target: T5, EHF (Homo sapiens, UniProt Q9NZC4 1-300); details: protein: recombinant; tags: N-terminal GST; dsDNA, one strand shown
# T5 sequence: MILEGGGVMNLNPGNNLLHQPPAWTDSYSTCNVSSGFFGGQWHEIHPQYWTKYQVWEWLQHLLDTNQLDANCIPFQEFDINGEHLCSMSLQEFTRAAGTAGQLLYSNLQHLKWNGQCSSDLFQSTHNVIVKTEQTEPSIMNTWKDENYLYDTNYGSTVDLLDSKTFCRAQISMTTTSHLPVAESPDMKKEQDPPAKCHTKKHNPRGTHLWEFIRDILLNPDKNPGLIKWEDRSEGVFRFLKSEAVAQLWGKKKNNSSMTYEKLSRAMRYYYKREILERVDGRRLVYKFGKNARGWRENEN
# How it was run: as §1
# SPI1 = SPI1 (Homo sapiens, UniProt P17947 1-270); details: protein: recombinant; tags: N-terminal GST; dsDNA, one strand shown
# How it was run: as §1
# SPIB = SPIB (Homo sapiens, UniProt Q01892 1-262); details: protein: recombinant; tags: N-terminal GST; dsDNA, one strand shown
# Chain of SPIB (Q01892 whole entry): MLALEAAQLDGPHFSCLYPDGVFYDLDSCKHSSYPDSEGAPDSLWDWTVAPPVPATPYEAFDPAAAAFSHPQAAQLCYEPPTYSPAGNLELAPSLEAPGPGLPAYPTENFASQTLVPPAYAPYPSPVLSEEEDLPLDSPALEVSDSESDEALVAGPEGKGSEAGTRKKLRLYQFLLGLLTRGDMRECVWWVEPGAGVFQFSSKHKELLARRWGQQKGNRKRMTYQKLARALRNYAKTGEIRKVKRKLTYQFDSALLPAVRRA
# How it was run: as §1
# ELK3 = target: T6, ELK3 (Homo sapiens, UniProt P41970 1-407); details: protein: recombinant; tags: N-terminal GST; dsDNA, one strand shown
# T6 sequence: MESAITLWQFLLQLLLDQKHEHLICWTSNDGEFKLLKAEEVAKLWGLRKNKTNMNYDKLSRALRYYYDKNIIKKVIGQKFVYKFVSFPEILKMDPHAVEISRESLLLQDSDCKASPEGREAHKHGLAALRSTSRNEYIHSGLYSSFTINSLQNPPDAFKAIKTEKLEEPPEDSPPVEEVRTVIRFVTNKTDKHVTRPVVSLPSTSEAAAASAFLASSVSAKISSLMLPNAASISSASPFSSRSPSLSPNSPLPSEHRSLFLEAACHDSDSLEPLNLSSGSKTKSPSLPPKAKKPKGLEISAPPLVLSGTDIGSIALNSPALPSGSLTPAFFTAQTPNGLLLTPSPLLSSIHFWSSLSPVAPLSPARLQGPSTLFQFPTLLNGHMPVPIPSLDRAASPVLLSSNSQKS
# How it was run: as §1
# FEV = target: T7, FEV (Homo sapiens, UniProt Q99581 1-238); details: protein: recombinant; tags: N-terminal GST; dsDNA, one strand shown
# T7 sequence: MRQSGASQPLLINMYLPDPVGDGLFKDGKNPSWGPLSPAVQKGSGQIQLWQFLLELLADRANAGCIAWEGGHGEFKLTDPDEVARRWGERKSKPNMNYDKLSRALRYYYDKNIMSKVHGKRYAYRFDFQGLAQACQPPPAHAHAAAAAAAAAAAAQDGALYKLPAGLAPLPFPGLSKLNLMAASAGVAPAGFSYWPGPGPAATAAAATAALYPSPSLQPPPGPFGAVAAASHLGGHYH
# How it was run: as §1
# ETV5 = ETV5 (Homo sapiens, UniProt P41161 1-510); details: protein: recombinant; tags: N-terminal GST; dsDNA, one strand shown
# Chain of ETV5 (P41161 whole entry): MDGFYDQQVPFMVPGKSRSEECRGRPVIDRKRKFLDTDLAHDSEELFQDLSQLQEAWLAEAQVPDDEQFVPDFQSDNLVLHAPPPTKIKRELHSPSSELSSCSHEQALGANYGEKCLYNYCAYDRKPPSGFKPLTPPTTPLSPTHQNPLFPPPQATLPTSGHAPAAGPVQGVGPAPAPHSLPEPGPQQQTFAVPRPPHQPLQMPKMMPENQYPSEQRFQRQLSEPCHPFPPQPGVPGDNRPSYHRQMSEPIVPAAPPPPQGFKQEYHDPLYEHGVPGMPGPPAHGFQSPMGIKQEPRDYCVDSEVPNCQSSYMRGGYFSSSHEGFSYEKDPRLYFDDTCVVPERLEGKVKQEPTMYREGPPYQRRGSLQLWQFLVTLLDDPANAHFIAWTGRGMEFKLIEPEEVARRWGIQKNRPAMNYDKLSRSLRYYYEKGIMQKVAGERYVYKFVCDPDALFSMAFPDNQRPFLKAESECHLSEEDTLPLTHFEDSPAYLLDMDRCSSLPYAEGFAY
# How it was run: as §1
# HSF1 = HSF1 (Homo sapiens, UniProt Q00613 1-529); details: protein: recombinant; tags: N-terminal GST; chain copies: 3; dsDNA, one strand shown
# Chain of HSF1 (Q00613 whole entry): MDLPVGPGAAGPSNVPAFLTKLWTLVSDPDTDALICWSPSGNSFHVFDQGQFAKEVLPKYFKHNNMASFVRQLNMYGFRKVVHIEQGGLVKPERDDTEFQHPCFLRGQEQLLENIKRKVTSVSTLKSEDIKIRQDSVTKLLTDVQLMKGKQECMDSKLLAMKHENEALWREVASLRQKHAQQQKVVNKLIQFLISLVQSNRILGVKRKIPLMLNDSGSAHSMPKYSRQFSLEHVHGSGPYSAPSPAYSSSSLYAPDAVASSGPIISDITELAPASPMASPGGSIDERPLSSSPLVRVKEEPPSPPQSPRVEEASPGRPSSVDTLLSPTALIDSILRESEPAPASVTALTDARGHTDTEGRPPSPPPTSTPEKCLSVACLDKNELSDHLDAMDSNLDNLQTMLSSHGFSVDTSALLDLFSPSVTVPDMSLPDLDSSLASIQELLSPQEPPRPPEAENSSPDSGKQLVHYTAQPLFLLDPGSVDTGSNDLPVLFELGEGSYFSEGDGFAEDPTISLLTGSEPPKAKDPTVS
# How it was run: as §1
# SPIC = target: T8, SPIC (Homo sapiens, UniProt Q8N5J4 1-248); details: protein: recombinant; tags: N-terminal GST; dsDNA, one strand shown
# T8 sequence: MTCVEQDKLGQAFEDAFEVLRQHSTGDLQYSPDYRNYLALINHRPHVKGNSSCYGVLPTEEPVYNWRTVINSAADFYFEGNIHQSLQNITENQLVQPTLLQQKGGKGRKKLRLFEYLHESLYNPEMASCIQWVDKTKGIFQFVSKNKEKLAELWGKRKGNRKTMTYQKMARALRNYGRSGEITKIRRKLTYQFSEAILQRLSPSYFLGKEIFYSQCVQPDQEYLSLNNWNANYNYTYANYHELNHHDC
# How it was run: as §1
# ELF4 = ELF4 (Homo sapiens, UniProt Q99607 1-663); details: protein: recombinant; tags: N-terminal GST; dsDNA, one strand shown
# Chain of ELF4 (Q99607 whole entry): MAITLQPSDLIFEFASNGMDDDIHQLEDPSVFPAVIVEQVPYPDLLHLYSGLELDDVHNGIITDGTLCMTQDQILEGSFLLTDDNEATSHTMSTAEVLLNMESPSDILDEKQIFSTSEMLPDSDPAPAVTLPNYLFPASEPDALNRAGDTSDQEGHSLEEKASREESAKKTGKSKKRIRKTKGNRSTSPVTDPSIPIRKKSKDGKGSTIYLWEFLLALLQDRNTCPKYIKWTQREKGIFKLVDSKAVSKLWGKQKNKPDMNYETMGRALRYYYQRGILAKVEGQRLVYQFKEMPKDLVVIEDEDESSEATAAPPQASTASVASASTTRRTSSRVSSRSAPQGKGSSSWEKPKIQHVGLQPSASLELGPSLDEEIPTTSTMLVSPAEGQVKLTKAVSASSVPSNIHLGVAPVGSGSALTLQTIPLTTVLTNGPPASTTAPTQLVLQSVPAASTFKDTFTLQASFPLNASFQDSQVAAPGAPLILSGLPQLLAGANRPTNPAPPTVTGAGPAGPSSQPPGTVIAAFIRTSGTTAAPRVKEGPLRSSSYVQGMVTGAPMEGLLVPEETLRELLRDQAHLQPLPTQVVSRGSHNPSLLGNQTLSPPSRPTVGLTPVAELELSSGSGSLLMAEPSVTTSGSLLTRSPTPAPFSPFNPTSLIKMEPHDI
# How it was run: as §1
# ELK4 = target: T9, ELK4 (Homo sapiens, UniProt P28324-2 1-405); details: protein: recombinant; tags: N-terminal GST; dsDNA, one strand shown
# T9 sequence: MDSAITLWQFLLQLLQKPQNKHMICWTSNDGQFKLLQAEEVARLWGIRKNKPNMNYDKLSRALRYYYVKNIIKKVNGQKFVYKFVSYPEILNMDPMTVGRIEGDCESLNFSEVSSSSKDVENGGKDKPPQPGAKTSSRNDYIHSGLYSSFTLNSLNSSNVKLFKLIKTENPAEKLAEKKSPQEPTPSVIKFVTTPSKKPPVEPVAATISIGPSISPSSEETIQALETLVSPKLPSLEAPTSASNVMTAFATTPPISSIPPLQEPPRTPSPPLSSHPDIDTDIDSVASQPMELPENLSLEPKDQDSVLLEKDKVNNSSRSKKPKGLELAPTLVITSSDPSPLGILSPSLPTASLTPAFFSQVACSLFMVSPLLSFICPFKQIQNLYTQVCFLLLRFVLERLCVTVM
# How it was run: as §1
# ETV2 = target: T10, ETV2 (Homo sapiens, UniProt O00321 1-342); details: protein: recombinant; tags: N-terminal GST; dsDNA, one strand shown
# T10 sequence: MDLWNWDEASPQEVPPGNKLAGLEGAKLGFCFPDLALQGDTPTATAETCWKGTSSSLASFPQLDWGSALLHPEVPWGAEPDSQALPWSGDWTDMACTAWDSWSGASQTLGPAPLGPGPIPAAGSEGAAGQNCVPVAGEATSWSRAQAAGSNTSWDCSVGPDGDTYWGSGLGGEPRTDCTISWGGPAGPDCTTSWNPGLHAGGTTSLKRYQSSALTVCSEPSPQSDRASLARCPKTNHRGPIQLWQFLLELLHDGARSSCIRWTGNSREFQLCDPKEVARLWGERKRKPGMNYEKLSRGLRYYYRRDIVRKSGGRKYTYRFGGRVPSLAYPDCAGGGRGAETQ
# How it was run: as §1
# ELF3 = target: T11, ELF3 (Homo sapiens, UniProt P78545 1-371); details: protein: recombinant; tags: N-terminal GST; dsDNA, one strand shown
# T11 sequence: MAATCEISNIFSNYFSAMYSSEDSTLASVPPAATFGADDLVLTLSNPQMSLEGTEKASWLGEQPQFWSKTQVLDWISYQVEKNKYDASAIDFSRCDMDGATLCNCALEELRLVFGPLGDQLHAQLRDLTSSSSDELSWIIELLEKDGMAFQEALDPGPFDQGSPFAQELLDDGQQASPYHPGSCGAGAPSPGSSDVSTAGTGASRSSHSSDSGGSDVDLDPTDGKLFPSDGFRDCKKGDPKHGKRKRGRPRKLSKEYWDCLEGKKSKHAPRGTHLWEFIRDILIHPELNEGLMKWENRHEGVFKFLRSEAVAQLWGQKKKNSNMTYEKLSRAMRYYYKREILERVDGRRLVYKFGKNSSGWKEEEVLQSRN
# How it was run: as §1
# CRX = CRX (Homo sapiens, UniProt O43186 1-299); details: protein: recombinant; tags: N-terminal GST; dsDNA, one strand shown
# Chain of CRX (O43186 whole entry): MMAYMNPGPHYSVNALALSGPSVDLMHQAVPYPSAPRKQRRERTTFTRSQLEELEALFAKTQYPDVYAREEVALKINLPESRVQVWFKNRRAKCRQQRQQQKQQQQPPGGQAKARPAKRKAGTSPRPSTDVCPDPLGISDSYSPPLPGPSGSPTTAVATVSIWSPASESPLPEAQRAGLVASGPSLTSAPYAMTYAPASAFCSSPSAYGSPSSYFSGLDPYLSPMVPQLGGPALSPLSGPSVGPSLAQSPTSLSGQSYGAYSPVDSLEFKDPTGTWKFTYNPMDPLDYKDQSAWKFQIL
# How it was run: as §1
# ETV1 = ETV1 (Homo sapiens, UniProt P50549 1-477); details: protein: recombinant; tags: N-terminal GST; dsDNA, one strand shown
# Chain of ETV1 (P50549 whole entry): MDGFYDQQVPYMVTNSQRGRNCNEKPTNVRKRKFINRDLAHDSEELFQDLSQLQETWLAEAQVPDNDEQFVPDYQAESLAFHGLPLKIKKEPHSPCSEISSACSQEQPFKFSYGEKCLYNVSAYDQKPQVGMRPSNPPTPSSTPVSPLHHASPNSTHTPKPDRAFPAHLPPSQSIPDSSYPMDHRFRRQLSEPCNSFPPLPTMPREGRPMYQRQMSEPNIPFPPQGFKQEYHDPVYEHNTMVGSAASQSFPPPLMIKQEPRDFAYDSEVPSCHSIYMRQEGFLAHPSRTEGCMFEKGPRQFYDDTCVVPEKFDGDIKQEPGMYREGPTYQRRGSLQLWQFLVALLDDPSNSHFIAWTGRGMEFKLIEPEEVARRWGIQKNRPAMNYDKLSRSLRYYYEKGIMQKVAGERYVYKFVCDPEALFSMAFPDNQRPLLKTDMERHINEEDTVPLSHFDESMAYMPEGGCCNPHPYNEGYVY
# How it was run: as §1
sequence,measurement,setting,value
GATTCC,binding signal,FLI1,"1.19 fold enrichment (6-mer frequency, TF over GST control)"
same,binding signal,ELK1,"1.05 fold enrichment (6-mer frequency, TF over GST control)"
same,binding signal,GABPA,"1.08 fold enrichment (6-mer frequency, TF over GST control)"
same,binding signal,ERG,"1.2 fold enrichment (6-mer frequency, TF over GST control)"
same,binding signal,ELF1,"1.18 fold enrichment (6-mer frequency, TF over GST control)"
same,binding signal,EHF,"1.15 fold enrichment (6-mer frequency, TF over GST control)"
same,binding signal,SPI1,"1.14 fold enrichment (6-mer frequency, TF over GST control)"
same,binding signal,SPIB,"1.16 fold enrichment (6-mer frequency, TF over GST control)"
same,binding signal,ELK3,"1.17 fold enrichment (6-mer frequency, TF over GST control)"
same,binding signal,FEV,"1.09 fold enrichment (6-mer frequency, TF over GST control)"
same,binding signal,ETV5,"1.21 fold enrichment (6-mer frequency, TF over GST control)"
same,binding signal,HSF1,"1.34 fold enrichment (6-mer frequency, TF over GST control)"
same,binding signal,SPIC,"1.18 fold enrichment (6-mer frequency, TF over GST control)"
same,binding signal,ELF4,"1.19 fold enrichment (6-mer frequency, TF over GST control)"
same,binding signal,ELK4,"1.13 fold enrichment (6-mer frequency, TF over GST control)"
same,binding signal,ETV2,"1.13 fold enrichment (6-mer frequency, TF over GST control)"
same,binding signal,ELF3,"1.09 fold enrichment (6-mer frequency, TF over GST control)"
same,binding signal,CRX,"1.15 fold enrichment (6-mer frequency, TF over GST control)"
same,binding signal,ETV1,"1.21 fold enrichment (6-mer frequency, TF over GST control)"
